# According to ChEMBL document CHEMBL3988442, “University of Dundee, Small-Polar-MMV Screening Library” (2021):
# Screen size: about 66,000 compounds; about 960 (1.5%) showed an effect of 50% or more. This is one part of a sample in which strong results are shown more often than they occur.
# Tested on: Trypanosoma brucei
# Test: Trypanosoma brucei 72 hour study
# Type: functional, organism-based
# Parameters: scale not given: in the data most compounds retested in dose-response had high values
smiles,measurement,setting,value
COCc1nc(C(=O)NS(=O)(=O)c2c(C)c(C)cc(C)c2C)cs1,Percent Effect,"30.3 µM, […]",-6.08%
O=C(N1CCOCC1)[C@@]12CCO[C@@H]1CCN(C1CCOCC1)C2.O=C(O)C(F)(F)F,Percent Effect,"30 µM, 30.03 µM",-13.03%
CN(C)C(=O)C1OC2(CCN(c3ncc(F)cn3)CC2)c2ccccc21.O=C(O)C(F)(F)F (configuration not stated),Percent Effect,"30 µM, 30.03 µM",-1.93%
COc1ccc(-c2nnsc2C(=O)N2CCC(C(N)=O)CC2)cc1,Percent Effect,"30.3 µM, […]",7.87%
Cc1ccsc1CN1CC[C@H]2OCC[C@@]2(C(=O)N2CCCO2)C1.O=C(O)C(F)(F)F,Percent Effect,"30.3 µM, […]",-14.02%
Cc1ccccc1C(O)CNS(=O)(=O)Cc1cccc(C#N)c1 (configuration not stated),Percent Effect,"30.3 µM, […]",7.529%
CCCC(N)CNS(=O)(=O)Cc1cccc(C#N)c1.Cl (configuration not stated),Percent Effect,"30.3 µM, […]",63.71%
N#Cc1cccc(CS(=O)(=O)NCC(O)Cc2ccccc2)c1 (configuration not stated),Percent Effect,"30 µM, 30.03 µM",-15.65%
CCO[C@H]1CO[C@@]2(CCCN(Cc3scnc3C)C2)C1.O=C(O)C(F)(F)F,Percent Effect,"30 µM, 30.03 µM",-66.13%
Cc1nc(C)n(CC2CCCN2Cc2ccn(-c3ccccc3)n2)n1 (configuration not stated),Percent Effect,"30.3 µM, […]",99.84%
c1ccc(-n2ccc(CN3CCCC3Cn3cccn3)n2)cc1 (configuration not stated),Percent Effect,"30.3 µM, […]",99.68%
c1ccc(-n2ccc(CN3CCCC3Cn3cncn3)n2)cc1 (configuration not stated),Percent Effect,10 µM,-54.26%
Cc1nc(C)n(CC2CCCN2Cc2cn(-c3ccccc3)nn2)n1 (configuration not stated),Percent Effect,"30 µM, 30.03 µM",-3.712%
Fc1cccc(-n2ccc(CN3CCCC3Cn3cccn3)n2)c1 (configuration not stated),Percent Effect,10 µM,-58.75%
Cc1nc(C)n(CC2CCCN2Cc2ccccn2)n1 (configuration not stated),Percent Effect,"30.3 µM, […]",5.601%
O=C(CCN1C[C@@H]2CC[C@H]1C2)N1CCN(c2cccc(Cl)c2)C(=O)C1,Percent Effect,"30.3 µM, […]",-18.65%
CN1CCN(C2COC3(CCN(c4ccc(C#N)cc4)CC3)C2)CC1.O=C(O)C(F)(F)F (configuration not stated),Percent Effect,"30.3 µM, […]",-31.63%
O=C(Cn1ccnc1)N1CCCC(OCc2cccnc2)C1 (configuration not stated),Percent Effect,"30 µM, 30.03 µM",-76.95%
NC(=O)NCC(=O)N1CCCC(OCc2cccnc2)C1 (configuration not stated),Percent Effect,"30 µM, 30.03 µM",-86.17%
NC(=O)CN1CCC(C(=O)N2CCCC(OCc3cccnc3)C2)CC1 (configuration not stated),Percent Effect,"30 µM, 30.03 µM",52.75%
CCC(NC(=O)CC1CCN(C(C)C)CC1)c1cn2cccnc2n1 (configuration not stated),Percent Effect,"30 µM, 30.03 µM",-16.96%
CN1[C@@H](C(=O)NCC2CC2)C[C@@H]2CN(Cc3ccsc3)C[C@@H]21.O=C(O)C(F)(F)F.O=C(O)C(F)(F)F,Percent Effect,"30.3 µM, […]",-75.19%
O=C1c2cnc(N3CCOCC3)nc2CN1Cc1cccc(F)c1,Percent Effect,"30 µM, 30.03 µM",-25.27%
Cc1cc(OCC(=O)NCc2ccc(F)cc2)nnc1C,Percent Effect,"30 µM, 30.03 µM",16.49%
Cc1cc(OCCC(=O)NCc2ccc(F)cc2)nnc1C,Percent Effect,"30 µM, 30.03 µM",71.51%
Cc1cc(OCCC(=O)Nc2cccc(F)c2)nnc1C,Percent Effect,"30 µM, 30.03 µM",46.79%
Cc1noc(C)c1CN1CCC2(CC1)C(c1ccccc1)CC(=O)N2C.O=C(O)C(F)(F)F (configuration not stated),Percent Effect,"30.3 µM, […]",-57.86%
COc1ccc(CC(=O)N2C[C@H]3CN(Cc4ccccn4)C[C@H]3C2)cc1.O=C(O)C(F)(F)F,Percent Effect,"30.3 µM, […]",-4.643%
Cc1occc1C(=O)N1CCCN(Cc2nccn2C)CC1,Percent Effect,"30.3 µM, […]",4.115%
Cc1occc1C(=O)N1CCCN(Cc2nccn2C(C)C)CC1,Percent Effect,"30.3 µM, […]",53.23%
CC(C)n1ccnc1CN1CCCN(C(=O)c2cccnc2O)CC1,Percent Effect,"30 µM, 30.03 µM",-16.49%
CCS(=O)(=O)N1Cc2[nH]nc(COCc3cccnc3)c2C1.O=C(O)C(F)(F)F,Percent Effect,"30.3 µM, […]",-37.05%
O=C(O)C(F)(F)F.O=C(O)C(F)(F)F.O=C(O)C(F)(F)F.c1cnn(C[C@@H]2C[C@@H]3CN(CC4CC4)CC[C@@H]3N2c2nccs2)c1,Percent Effect,"30.3 µM, […]",61.8%
CC(C)N1CC[C@H]2[C@H](C[C@@H](Cn3cccn3)N2c2nccs2)C1.O=C(O)C(F)(F)F.O=C(O)C(F)(F)F.O=C(O)C(F)(F)F,Percent Effect,"30.3 µM, […]",-34.12%
CCC(=O)N1CC[C@H]2[C@H](C[C@@H](Cn3cccn3)N2c2nccs2)C1.O=C(O)C(F)(F)F.O=C(O)C(F)(F)F,Percent Effect,"30.3 µM, […]",-3.444%
CC(=O)N1CCC2(CC1)C(=O)N(CC1CCN(C)CC1)c1ccccc12.O=C(O)C(F)(F)F,Percent Effect,"30.3 µM, […]",-5.968%
CCNc1cc2c(nn1)CCN(C(=O)c1cc3ccccc3o1)C2,Percent Effect,10 µM,-51.84%
same,Percent Effect,"30.3 µM, […]",2.809%
CCNc1cc2c(nn1)CCN(C(=O)c1cc3cc(C)ccc3o1)C2,Percent Effect,10 µM,-11.72%
same,Percent Effect,"30.3 µM, […]",30.23%
CCNc1cc2c(nn1)CCN(C(=O)c1cc3nc(C)ccc3o1)C2,Percent Effect,"30 µM, 30.03 µM",62.84%
Cn1cc(CNC2CCc3c(ccc(=O)n3Cc3ccncc3)C2)cn1.O=C(O)C(F)(F)F.O=C(O)C(F)(F)F (configuration not stated),Percent Effect,"30.3 µM, […]",3.089%
CCc1cc(N(C)Cc2ccnc(C)c2)n2nc(C)c(C)c2n1,Percent Effect,"30 µM, 30.03 µM",-13.68%
CCc1cc(N(C)Cc2ccno2)n2nc(C)c(C)c2n1,Percent Effect,"30 µM, 30.03 µM",69.73%
CCc1cc(N(C)Cc2ccncn2)n2nc(C)c(C)c2n1,Percent Effect,"30 µM, 30.03 µM",25.26%
CC(=O)N1CCCN(C(=O)c2ccc(=O)n(C)c2)c2ccccc21,Percent Effect,"30.3 µM, […]",-14.08%
Cn1cc(N2CC3(CCN(CC4CC4)CC3)OCC2=O)cn1.O=C(O)C(F)(F)F,Percent Effect,"30 µM, 30.03 µM",-14.55%
O=C(NCCC1=CCCCC1)c1n[nH]c2c1CCCC2,Percent Effect,"30.3 µM, […]",9.564%
Cc1cc(C(=O)N2CCN(C)CC2)nn1CC(=O)NCc1cccs1.Cl,Percent Effect,"30.3 µM, […]",4.887%
CN1CCc2c(C#N)c(NCC3CCCO3)n3cnnc3c2C1.Cl (configuration not stated),Percent Effect,"30 µM, 30.03 µM",-22.69%
CC(NC(=O)CSCC(N)=O)c1ccccc1Oc1ccccc1 (configuration not stated),Percent Effect,"30.3 µM, […]",5.896%
CN1[C@H](CN2CCCC2)C[C@@H]2CN(C(=O)c3cccn3C)CC[C@@H]21.O=C(O)C(F)(F)F.O=C(O)C(F)(F)F,Percent Effect,"30.3 µM, […]",14%
Cc1ccc(S(=O)(=O)Nc2cnn(C3CCOCC3)c2)cc1C,Percent Effect,"30 µM, 30.03 µM",-12.07%
O=C(O)c1cc(S(=O)(=O)Nc2cnn(C3CCOCC3)c2)ccc1F,Percent Effect,"30 µM, 30.03 µM",-3.686%
O=S(=O)(Nc1cnn(C2CCOCC2)c1)c1ccc(F)c(F)c1,Percent Effect,"30 µM, 30.03 µM",51.53%
CC(C)CS(=O)(=O)N1CCC2(CN(c3ccsc3)C(=O)CN2C)C1.O=C(O)C(F)(F)F (configuration not stated),Percent Effect,"30 µM, 30.03 µM",-44.48%
CC(=O)Nc1ccc(-c2ccccc2NC(=O)CN)cc1,Percent Effect,"30 µM, 30.03 µM",-52.76%
O=C(CCn1ccccc1=O)Nc1ccc(C(=O)O)cc1,Percent Effect,"30 µM, 30.03 µM",4.206%
Cl.NCCC(=O)Nc1ccc(-c2ccccc2)cc1,Percent Effect,"30.3 µM, […]",22.23%
same,Percent Effect,"10 mM, 10 mM as filed; unlikely as a test dose",97.12%
O=C(O)C(F)(F)F.O=C([C@H]1C[C@H]2OCC[C@H]2N(CC2CC2)C1)N1CCCCO1,Percent Effect,"30.3 µM, […]",-275.5%
O=C(O)C(F)(F)F.O=C1COC2(CCN(Cc3ccsc3)CC2)CN1,Percent Effect,"30 µM, 30.03 µM",-11.85%
CS(=O)(=O)NCC1CCCN(Cc2ccccc2F)C1 (configuration not stated),Percent Effect,"30 µM, 30.03 µM",-12.86%
COC1CN(C(=O)Nc2ccccc2)CCC(=O)N(C)c2ccccc21 (configuration not stated),Percent Effect,"30.3 µM, […]",-31.75%
COC1CCN(C(=O)Nc2ccccc2)CC(=O)N(C)c2ccccc21 (configuration not stated),Percent Effect,"30.3 µM, […]",83.76%
COC1CCN(C(=O)C2CCCC2)CC(=O)N(C)c2ccccc21 (configuration not stated),Percent Effect,"30.3 µM, […]",-34.54%
COCCOc1cccc(CNCc2c(C)nn(C)c2N(C)C)c1,Percent Effect,10 µM,-49.16%
Cc1nc(C)n(CC2CCCN(c3ncnc4[nH]ccc34)C2)n1 (configuration not stated),Percent Effect,"30 µM, 30.03 µM",50.76%
Cc1nc(C)n(CC2CN(c3ncnc4[nH]ccc34)CCO2)n1 (configuration not stated),Percent Effect,"30 µM, 30.03 µM",20.56%
Cc1nc(C)n(CC2CCCN(c3ncnc4ccccc34)C2)n1 (configuration not stated),Percent Effect,"30.3 µM, […]",12.87%
CC(C)NC(=O)[C@@]12CCO[C@@H]1CCN(Cc1ccco1)C2.O=C(O)C(F)(F)F,Percent Effect,"30.3 µM, […]",-46.6%
COc1cc(C)c(-c2ccc(F)c3c2OC(CN)C3)cc1C (configuration not stated),Percent Effect,"30 µM, 30.03 µM",-14.37%
CCN1CCn2c(C)cnc2C12CCN(C(=O)N(C)C)CC2.O=C(O)C(F)(F)F.O=C(O)C(F)(F)F,Percent Effect,"30.3 µM, […]",-17.98%
CCC1CCCCN1Cc1ncc(C(C)(C)C)o1 (configuration not stated),Percent Effect,"30.3 µM, […]",100.3%
same,Percent Effect,"10 mM, 10 mM as filed; unlikely as a test dose",-33.47%
CC(C)(C)c1cnc(CN2CCCCC2Cn2cccn2)o1 (configuration not stated),Percent Effect,"30.3 µM, […]",-24.92%
same,Percent Effect,"10 mM, 10 mM as filed; unlikely as a test dose",-80.62%
Cc1cc(C)n(CC2CCCN2Cc2ncc(C(C)(C)C)o2)n1 (configuration not stated),Percent Effect,"30.3 µM, […]",1.727%
same,Percent Effect,"10 mM, 10 mM as filed; unlikely as a test dose",-8.311%
Cc1nc(C)n(CC2CCCN2Cc2ncc(C(C)(C)C)o2)n1 (configuration not stated),Percent Effect,"30.3 µM, […]",101.7%
same,Percent Effect,"10 mM, 10 mM as filed; unlikely as a test dose",-27.43%
CC(C)(C)c1cnc(CN2CCC[C@H]2CO)o1,Percent Effect,"30 µM, 30.03 µM",19.26%
Cc1nc(C)n(CC2CCCCN2Cc2ncc(C(C)(C)C)o2)n1 (configuration not stated),Percent Effect,"30 µM, 30.03 µM",13.64%
Cc1cc(F)c(S(=O)(=O)NCC(C)(C)N)cc1F.Cl,Percent Effect,"30 µM, 30.03 µM",-16.06%
CC(C)C1CN(S(C)(=O)=O)CCCN1Cc1ccc(F)cc1 (configuration not stated),Percent Effect,"30 µM, 30.03 µM",-25.6%
Cc1nc(CN2CCCC(N(C)CC3CCCC3)C2)no1 (configuration not stated),Percent Effect,"30.3 µM, […]",-21.28%
COc1ccc(-c2ccc(C3CNCCO3)nc2)cc1.Cl (configuration not stated),Percent Effect,"30.3 µM, […]",-17.4%
O=C(NCc1ccccc1-n1cccn1)C1CC2(CCNCC2)CN1 (configuration not stated),Percent Effect,"30 µM, 30.03 µM",40.65%
Cc1nc(C)c(S(=O)(=O)NC(=O)c2ccoc2)s1,Percent Effect,"30 µM, 30.03 µM",-10.98%
Cc1nc(C)n(CC2CCCN(Cc3nnc(C(C)(C)C)o3)C2)n1 (configuration not stated),Percent Effect,"30 µM, 30.03 µM",14.46%
Cc1nc(NCc2ccc(F)cc2)cc(C2CCCN2)n1.Cl (configuration not stated),Percent Effect,"30.3 µM, […]",-9.094%
Cc1cc(NC(C)c2csc(C)n2)n2nc(C)c(C)c2n1 (configuration not stated),Percent Effect,"30 µM, 30.03 µM",-27.53%
CCCNCc1cc2c(C)cc(C)cc2n2c(=O)n(C)nc12,Percent Effect,"30.3 µM, […]",24.54%
CSc1ccc(-c2nc(CN3CCNCC3C)c(C)o2)cc1 (configuration not stated),Percent Effect,"30.3 µM, […]",65.66%
COc1ccc(C)cc1NC(=O)Nc1cnc(N2CCN(C)CC2)nc1,Percent Effect,"30 µM, 30.03 µM",53.87%
O=C(Cn1ccc2ccccc21)Nc1cc(N2CCCC2)ncn1,Percent Effect,"30.3 µM, […]",1.206%
O=C(CCSc1ccccc1F)N1CCN(c2cnccn2)CC1,Percent Effect,"30 µM, 30.03 µM",98.54%
